Laboratory results taken from PubChem BioAssay AID1347044 (National Center for Advancing Translational Sciences (NCATS), 2019).
The campaign covered roughly 1,400 compounds. About 1,100 (79%) were called active. Roughly 20% stayed inconclusive and do not appear here. The call rests on the fitted dose curve. So high a share suggests a set chosen from earlier hits. A selection follows.

Molecular target: Atrial natriuretic peptide receptor 1 (Homo sapiens) (UniProt P16066)
Assay: Natriuretic polypeptide receptor (hNpr1) antagonism - Confirmation; further: nearly all actives have a fitted effect of over 70% in size
Details: HEK293 hNpr1 cGMP GloSensor luminescence, ANP-stimulated; series mostly up to 57.6 µM
Protocol: In order to identify small molecular compounds that inhibit the hNpr1 receptor we developed a high-throughput assay to measure inhibition of the guanylate cyclase activity of the receptor. cGMP production was measured using a circular permutated Firefly luciferase (FLuc) enzyme functionally linked to the cGMP binding domain of human phosphodiesterase 5 (GloSensor technology pGS-40F, (Fan, F. et al. 2008). The cGMP-sensor was expressed in human embryonic kidney 293 (HEK-293) cells and FLuc activity was measured after stimulation with hNrp agonist peptide. hNrp agonists activates the receptor's associated guanylyl cyclase (GC) domain producing cGMP which then binds to the GloSensor resulting in FLuc activation, the enzymatic activity of which can be measured as bioluminescence with addition of luciferin substrate. A cytotoxicity counter-screen using the HEK-hNpr1-cGMP-sensor cells was also performed on the follow-up compounds. F. Fan, B. F. Binkowski, B. L. Butler, P. F. Stecha, M. K. Lewis, K. V. Wood, Novel genetically encoded biosensors using firefly luciferase. ACS Chem Biol 3, 346-351 (2008).
PROTOCOL TABLES (as described by Inglese J, Shamu CE and Guy RK. 2007) SEQUENCE No. (e.g., 1, 2, 3, etc.); PARAMETER (e.g., Cells, Incubation, Reagent, etc.); VALUE and DESCRIPTION. GLOSENSOR PROTOCOL 1. Cells. Seed 1500 HEK293 cGMP-sensor cells expressing hNpr1 per well in 4uL into Greiner 1536-well white/solid bottom high base, tissue culture-treated plates. 2. Incubation. Incubate plated cells at 37C in 5% CO2, 95% RH overnight. 3. Reagent. Add 1uL per well GloSensor reagent from Promega (2% final concentration) or CO2 independent media vehicle control to respective columns of Greiner 1536-well plates. 4. Incubation. Incubate plated cells at room temperature for 2 h, protect from light. 5. Compounds. Library compounds and A-71915 control added at 23 nL per well, transferred by Pin Tool. 6. Incubation. Incubate plated cells for 30 min. at room temperature, protect from light. 7. Detector. GloSensor baseline pre-read luminescence measured using CCD-based camera (Viewlux). 8. Compound. Add 1uL of hNppA peptide to 0.1 nM final concentration to stimulate hNpr1 or CO2 independent media as vehicle control. 9. Incubation. Incubate treated cells at room temperature for 20 min., protect from light. 10. Detector. GloSensor post-hNppA luminescence measured using CCD-based camera (Viewlux). NOTES (numbers refer to Sequence numbers above) 1. HEK293 cells expressing hNpr1 and GIP/pGS-40F grown to 85-95% confluence (48-72 h) in T175 culture flasks (CO2 independent media supplemented with 10% FBS, 1% Pen/Strep antibiotics and 1 ug/mL puromycin). Trypsinize and harvest cells from T175 culture flasks and filter through 40 um cell strainer. Cells counted with Invitrogen Countess (30,000,000 - 50,000,000 cells/flask). Cells diluted to a final concentration of 375 cells/uL in CO2 independent media and a Millipore multidrop used to dispense 1500 cells per well (4uL/well) into 13 1536-well Greiner White/Solid bottom, high base tissue-culture treated (TC) plates and one Aurora 1536-well Black/Clear bottom, low base, TC plate (for visual inspection of cell health throughout the duration of the assay). 2. Cells incubated overnight at ambient temperature, 24 h. at 37C in 95% RH incubator protected from light, covered with metal lid with gas-exchange holes. 3. Prepare GloSensor Reagent (Promega): Reconstitute GloSensor luciferase substrate by adding 8.2mL Hepes buffer to 250mg substrate, mix well, protect from light and stored at -80C. Prepare a fresh 12% GloSensor solution in CO2 independent supplemented plating media (see above). Mix well and store at ambient temperature, protected from light. 1uL 12% GloSensor Luciferase Reagent added (2% final concentration) to respective columns of 13 x 1536-well Greiner plate with BioRaptr, 1uL CO2 independent plating media added to respective columns as vehicle control with BioRaptr. 4. […]
Potency means the concentration at half of the fitted maximal effect.

Atrial natriuretic peptide receptor 1 (Homo sapiens), sequence (P16066 whole entry, looked up): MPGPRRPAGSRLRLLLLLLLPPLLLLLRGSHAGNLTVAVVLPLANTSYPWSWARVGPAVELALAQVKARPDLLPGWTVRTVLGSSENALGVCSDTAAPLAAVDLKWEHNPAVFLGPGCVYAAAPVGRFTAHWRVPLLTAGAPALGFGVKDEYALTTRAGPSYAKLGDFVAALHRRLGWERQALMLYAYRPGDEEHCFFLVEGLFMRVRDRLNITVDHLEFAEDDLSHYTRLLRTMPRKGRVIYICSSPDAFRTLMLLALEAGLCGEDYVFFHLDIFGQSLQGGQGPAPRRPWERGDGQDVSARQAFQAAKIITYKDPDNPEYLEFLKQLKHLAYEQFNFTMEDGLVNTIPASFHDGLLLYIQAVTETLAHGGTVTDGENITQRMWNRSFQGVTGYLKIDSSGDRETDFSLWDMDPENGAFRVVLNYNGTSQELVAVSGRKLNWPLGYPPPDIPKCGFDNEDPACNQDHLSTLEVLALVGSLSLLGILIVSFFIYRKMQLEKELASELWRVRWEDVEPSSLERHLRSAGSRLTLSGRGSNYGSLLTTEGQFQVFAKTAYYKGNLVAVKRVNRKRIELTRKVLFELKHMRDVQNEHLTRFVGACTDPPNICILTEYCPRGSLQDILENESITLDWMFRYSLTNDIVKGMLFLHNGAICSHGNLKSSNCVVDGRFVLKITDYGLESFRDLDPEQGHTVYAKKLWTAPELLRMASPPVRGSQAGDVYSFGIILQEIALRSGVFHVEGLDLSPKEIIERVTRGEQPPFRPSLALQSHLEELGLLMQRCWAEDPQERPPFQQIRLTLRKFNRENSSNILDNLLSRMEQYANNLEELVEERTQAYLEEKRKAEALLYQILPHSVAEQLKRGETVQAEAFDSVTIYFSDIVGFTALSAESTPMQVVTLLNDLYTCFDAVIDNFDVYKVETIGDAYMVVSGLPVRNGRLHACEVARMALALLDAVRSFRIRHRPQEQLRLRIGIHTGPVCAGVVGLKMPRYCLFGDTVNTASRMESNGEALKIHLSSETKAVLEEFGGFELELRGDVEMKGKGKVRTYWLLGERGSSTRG

| Compound | Potency |
| --- | --- |
| OC1(Cc2cc(-c3ccccc3)no2)CCN(c2ncncn2)CC1 | 7.69 µM (active) |
| CC1(C(=O)NCc2ccc3c(c2)OCO3)CCc2cnc(NCc3ccccc3)nc21 (centres undefined) | 35.3 µM (active) |
| CCc1ccc(C(=O)N2CCN(c3cc(-c4ccc(F)cc4)[nH]n3)CC2)cc1 | 24.3 µM (active) |
| COC(=O)c1cccc(NC(=O)CCNc2c(C)nc3cnccn23)c1 | 21.7 µM (active) |
| COc1cccc(NC(=O)Cn2c(N(C)Cc3ccccc3)nc(C)cc2=O)c1 | 10.9 µM (active) |
| COc1ccc(CN2C(=O)CO[C@H]3CN(Cc4ccc5c(c4)OCO5)C[C@H]32)cc1 | 31.4 µM (active) |
| Cc1ccc2c(c1)nc1n2[C@@H](CNS(=O)(=O)c2ccccc2)COC1 | 35.3 µM (active) |
| COc1cccc(C2C(C(=O)Nc3ccccc3)=C(C)N=C3SC=C(CC(=O)NCC(C)C)N32)c1 (centres undefined) | inactive |
| Cc1nc(-c2ccncc2)ncc1C(C)Nc1ncnc(C)c1C (centres undefined) | 21.7 µM (active) |
| COc1ccc(-c2noc(CC3CCN(C(=O)Cc4ccc(OC)c(OC)c4)CC3)n2)cc1 | 3.43 µM (active) |
| O=C(c1ccccn1)N1CC(Oc2ccc(-c3noc(C4CC4)n3)cc2)C1 | 17.2 µM (active) |
| CC(C)c1noc(-c2cn(C3CCN(C(=O)c4ccc(N(C)C)cc4)C3)nn2)n1 (centres undefined) | 15.3 µM (active) |
| O=C(NCc1nnc2cc(-c3nc(C4CC4)no3)ccn12)c1ccc(F)cc1Cl | 17.2 µM (active) |
| Cc1ccc(C(=O)N2CCN(c3cc(-c4ccc(Cl)cc4)[nH]n3)CC2)c(C)c1 | 6.11 µM (active) |
| O=C(Cc1c[nH]c2ncc(-c3ccccc3F)cc12)N1CCOCC1 | 31.4 µM (active) |
| Cc1ccc2nc(C3CCCN(Cc4ccc(C#N)cc4)C3)[nH]c(=O)c2c1 (centres undefined) | 24.3 µM (active) |
| Cc1cccc(CN2CCc3nc(C(=O)Nc4ccc(Cl)cc4)oc3CC2)c1 | 9.94 µM (active) |
| Cc1cc(N2CCCC(Cn3cc(Cc4ccccc4)nn3)C2)nc(N)n1 (centres undefined) | 6.11 µM (active) |
| CC(C)c1nncn1C1CCN(S(=O)(=O)c2cccc(Br)c2)CC1 | 19.3 µM (active) |
| CN1CCN(C(=O)C(C)(C)Oc2nn(Cc3cccc(Cl)c3)c3ccccc23)CC1 | 28 µM (active) |
| Cc1noc(C)c1-c1cnc2[nH]cc(CC(=O)N3CCOCC3)c2c1 | 31.4 µM (active) |
| O=C(c1ccccc1)N1CCC(C(=O)N2CCC(Cc3nc(-c4ccc(F)cc4)no3)CC2)CC1 | 17.2 µM (active) |
| O=C(c1cc(F)ccc1Cl)N1CCN(c2cc(-c3ccc(F)cc3)[nH]n2)CC1 | 27.3 µM (active) |
| COc1ccccc1Nc1cnc2ccc(N(C)Cc3cccnc3)nn12 | 31.4 µM (active) |
